From the supplement of paper PMC11732987, “Enantioselective OTUD7B fragment discovery through chemoproteomics screening and high-throughput optimisation” (Communications Chemistry, 2025)

Tests used:
Test in all cases: log2 ratio of Biotin-Ahx-Ub-VS probe labelling (fragment/DMSO); higher = less target engagement (more negative = stronger competition), active = hit call of the paper (q ≤ 0.05, log2 ratio ≤ -1)
Details in all cases: compound concentration: 200 uM; treatment time: 3 h
USP34 = USP34 (UniProt Q70CQ2)
Chain of USP34 (Q70CQ2 whole entry, the tested form may be a part): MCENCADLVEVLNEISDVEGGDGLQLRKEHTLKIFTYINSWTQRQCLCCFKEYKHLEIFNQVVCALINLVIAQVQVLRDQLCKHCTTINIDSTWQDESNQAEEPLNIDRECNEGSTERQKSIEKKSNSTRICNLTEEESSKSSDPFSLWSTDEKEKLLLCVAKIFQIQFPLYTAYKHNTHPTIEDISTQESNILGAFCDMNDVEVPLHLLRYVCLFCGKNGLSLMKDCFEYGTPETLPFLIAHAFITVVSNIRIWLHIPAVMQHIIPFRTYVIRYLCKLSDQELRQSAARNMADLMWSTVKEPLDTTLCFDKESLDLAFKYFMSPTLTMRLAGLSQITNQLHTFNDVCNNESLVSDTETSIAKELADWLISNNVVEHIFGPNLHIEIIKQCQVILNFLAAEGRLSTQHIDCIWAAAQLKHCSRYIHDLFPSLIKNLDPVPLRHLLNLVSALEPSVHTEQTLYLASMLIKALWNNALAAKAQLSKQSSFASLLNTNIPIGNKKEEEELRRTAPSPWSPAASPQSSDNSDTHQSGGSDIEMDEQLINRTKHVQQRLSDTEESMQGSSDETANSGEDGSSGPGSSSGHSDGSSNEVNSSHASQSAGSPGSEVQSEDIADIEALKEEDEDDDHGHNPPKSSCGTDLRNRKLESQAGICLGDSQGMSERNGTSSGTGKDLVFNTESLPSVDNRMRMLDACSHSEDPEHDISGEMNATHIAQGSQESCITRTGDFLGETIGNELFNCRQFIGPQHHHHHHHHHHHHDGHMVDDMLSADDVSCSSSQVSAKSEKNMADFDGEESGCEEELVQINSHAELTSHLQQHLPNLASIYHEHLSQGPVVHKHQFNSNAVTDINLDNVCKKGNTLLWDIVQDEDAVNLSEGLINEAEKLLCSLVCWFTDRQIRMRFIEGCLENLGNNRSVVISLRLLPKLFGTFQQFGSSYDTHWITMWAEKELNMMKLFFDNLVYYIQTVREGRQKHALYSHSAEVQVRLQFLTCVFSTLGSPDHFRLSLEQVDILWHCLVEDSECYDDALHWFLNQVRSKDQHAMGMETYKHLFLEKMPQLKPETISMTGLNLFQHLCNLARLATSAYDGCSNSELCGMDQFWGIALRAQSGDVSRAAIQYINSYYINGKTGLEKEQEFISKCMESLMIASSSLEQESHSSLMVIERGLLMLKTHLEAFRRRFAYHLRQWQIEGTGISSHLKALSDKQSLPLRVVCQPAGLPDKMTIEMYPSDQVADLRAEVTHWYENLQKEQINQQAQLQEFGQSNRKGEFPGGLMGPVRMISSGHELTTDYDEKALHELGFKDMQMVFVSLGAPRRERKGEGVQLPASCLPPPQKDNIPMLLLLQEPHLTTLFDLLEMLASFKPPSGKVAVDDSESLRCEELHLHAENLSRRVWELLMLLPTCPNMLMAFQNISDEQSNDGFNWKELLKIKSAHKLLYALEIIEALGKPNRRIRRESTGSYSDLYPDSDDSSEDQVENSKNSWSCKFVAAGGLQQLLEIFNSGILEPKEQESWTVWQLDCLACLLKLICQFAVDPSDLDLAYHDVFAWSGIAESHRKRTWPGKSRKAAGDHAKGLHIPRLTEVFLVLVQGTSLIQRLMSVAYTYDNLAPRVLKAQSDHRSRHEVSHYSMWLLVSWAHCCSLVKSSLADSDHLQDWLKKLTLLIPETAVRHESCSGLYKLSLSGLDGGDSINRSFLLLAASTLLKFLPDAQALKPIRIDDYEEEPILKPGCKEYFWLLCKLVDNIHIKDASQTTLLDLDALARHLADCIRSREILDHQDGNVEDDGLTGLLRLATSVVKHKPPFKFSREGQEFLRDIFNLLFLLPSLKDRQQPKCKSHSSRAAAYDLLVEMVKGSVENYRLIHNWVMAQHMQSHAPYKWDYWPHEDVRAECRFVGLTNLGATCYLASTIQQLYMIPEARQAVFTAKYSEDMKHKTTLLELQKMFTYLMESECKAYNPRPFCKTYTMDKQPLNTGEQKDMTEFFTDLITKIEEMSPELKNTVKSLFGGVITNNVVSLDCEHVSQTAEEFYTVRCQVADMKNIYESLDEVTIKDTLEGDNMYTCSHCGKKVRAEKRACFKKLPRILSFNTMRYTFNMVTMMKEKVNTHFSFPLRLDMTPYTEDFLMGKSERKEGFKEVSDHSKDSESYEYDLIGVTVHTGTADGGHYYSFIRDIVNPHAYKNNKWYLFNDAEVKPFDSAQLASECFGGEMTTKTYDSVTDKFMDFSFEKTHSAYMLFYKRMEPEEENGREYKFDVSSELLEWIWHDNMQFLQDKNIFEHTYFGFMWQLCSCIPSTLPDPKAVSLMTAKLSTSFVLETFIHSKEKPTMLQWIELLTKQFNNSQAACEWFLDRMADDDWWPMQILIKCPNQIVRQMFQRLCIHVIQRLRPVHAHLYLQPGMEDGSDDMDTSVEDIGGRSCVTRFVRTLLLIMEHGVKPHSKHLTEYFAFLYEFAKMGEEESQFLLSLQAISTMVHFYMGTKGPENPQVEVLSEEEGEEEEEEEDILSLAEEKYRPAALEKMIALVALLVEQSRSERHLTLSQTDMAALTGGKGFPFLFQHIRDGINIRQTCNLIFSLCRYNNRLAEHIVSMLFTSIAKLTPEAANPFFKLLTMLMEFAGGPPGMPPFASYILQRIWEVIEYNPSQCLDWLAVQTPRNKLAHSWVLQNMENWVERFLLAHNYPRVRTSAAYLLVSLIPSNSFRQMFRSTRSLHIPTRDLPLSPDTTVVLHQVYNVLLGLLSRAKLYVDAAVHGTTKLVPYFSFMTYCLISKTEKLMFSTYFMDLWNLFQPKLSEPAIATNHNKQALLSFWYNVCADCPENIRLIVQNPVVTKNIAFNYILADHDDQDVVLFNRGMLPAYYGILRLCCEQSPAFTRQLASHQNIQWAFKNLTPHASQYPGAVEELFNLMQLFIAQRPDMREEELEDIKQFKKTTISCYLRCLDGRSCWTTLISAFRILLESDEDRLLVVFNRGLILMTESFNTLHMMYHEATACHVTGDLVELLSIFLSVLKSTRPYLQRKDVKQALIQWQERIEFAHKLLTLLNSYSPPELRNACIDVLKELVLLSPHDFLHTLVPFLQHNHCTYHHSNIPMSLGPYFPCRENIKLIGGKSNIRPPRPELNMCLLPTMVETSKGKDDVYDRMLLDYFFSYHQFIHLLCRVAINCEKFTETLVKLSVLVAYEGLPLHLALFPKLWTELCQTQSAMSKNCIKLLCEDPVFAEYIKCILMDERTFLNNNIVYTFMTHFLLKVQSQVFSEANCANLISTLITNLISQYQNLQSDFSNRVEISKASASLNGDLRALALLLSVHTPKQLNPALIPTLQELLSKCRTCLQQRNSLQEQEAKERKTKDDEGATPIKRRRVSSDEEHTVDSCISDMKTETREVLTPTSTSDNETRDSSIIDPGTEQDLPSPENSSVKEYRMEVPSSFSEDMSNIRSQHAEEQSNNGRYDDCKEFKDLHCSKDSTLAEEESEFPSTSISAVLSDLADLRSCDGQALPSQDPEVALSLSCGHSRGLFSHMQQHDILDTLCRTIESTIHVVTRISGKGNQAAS
In short: (§1)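 Labelled DUBs from HEK293T lysate were NeutrAvidin-enriched, digested with LysC and trypsin, and run by diaPASEF LC-MS/MS. Before that, each 495 µg sample in Tris/CHAPS/IGEPAL buffer with protease inhibitors was treated in triplicate with fragment at 200 µM or vehicle for 3 h, then with Biotin-Ahx-Ub-VS at 0.5 µM final for 1 h. Values are average log2 ratios of fragment over vehicle by unpaired t-test, based on global-median-normalised Spectronaut label-free quantities from proteins with ≥2 unique peptides.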

USP36 = target: T1, USP36 (UniProt Q9P275)
T1 sequence (whole entry): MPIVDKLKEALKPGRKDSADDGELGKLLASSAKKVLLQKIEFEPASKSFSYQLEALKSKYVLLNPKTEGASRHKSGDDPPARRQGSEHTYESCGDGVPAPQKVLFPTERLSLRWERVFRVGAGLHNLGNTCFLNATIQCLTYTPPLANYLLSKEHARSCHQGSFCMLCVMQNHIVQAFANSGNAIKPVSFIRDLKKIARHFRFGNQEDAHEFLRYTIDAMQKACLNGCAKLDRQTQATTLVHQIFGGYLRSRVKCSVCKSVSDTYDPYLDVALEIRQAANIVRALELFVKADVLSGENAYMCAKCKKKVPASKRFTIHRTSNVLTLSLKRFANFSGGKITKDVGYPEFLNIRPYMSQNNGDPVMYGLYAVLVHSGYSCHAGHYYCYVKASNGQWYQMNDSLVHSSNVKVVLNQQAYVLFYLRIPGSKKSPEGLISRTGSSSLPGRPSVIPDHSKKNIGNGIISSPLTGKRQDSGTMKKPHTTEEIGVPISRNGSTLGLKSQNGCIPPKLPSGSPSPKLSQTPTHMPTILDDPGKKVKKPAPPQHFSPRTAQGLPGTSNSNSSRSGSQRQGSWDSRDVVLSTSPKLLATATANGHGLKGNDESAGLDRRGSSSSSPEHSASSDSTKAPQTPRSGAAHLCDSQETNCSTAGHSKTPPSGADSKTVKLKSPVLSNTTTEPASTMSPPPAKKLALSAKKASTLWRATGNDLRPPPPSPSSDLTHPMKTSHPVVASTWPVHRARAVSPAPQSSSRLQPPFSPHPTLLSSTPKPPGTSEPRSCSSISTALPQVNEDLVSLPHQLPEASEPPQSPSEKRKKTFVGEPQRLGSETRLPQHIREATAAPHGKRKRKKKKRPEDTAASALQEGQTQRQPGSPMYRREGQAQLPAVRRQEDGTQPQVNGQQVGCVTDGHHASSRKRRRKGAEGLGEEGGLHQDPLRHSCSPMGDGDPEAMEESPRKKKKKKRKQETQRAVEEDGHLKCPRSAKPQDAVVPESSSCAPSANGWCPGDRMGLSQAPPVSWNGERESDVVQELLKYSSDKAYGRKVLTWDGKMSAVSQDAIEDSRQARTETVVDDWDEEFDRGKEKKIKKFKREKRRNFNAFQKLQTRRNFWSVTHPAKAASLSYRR
In short: as §1

USP38 = target: T2, USP38 (UniProt Q8NB14)
T2 sequence (whole entry): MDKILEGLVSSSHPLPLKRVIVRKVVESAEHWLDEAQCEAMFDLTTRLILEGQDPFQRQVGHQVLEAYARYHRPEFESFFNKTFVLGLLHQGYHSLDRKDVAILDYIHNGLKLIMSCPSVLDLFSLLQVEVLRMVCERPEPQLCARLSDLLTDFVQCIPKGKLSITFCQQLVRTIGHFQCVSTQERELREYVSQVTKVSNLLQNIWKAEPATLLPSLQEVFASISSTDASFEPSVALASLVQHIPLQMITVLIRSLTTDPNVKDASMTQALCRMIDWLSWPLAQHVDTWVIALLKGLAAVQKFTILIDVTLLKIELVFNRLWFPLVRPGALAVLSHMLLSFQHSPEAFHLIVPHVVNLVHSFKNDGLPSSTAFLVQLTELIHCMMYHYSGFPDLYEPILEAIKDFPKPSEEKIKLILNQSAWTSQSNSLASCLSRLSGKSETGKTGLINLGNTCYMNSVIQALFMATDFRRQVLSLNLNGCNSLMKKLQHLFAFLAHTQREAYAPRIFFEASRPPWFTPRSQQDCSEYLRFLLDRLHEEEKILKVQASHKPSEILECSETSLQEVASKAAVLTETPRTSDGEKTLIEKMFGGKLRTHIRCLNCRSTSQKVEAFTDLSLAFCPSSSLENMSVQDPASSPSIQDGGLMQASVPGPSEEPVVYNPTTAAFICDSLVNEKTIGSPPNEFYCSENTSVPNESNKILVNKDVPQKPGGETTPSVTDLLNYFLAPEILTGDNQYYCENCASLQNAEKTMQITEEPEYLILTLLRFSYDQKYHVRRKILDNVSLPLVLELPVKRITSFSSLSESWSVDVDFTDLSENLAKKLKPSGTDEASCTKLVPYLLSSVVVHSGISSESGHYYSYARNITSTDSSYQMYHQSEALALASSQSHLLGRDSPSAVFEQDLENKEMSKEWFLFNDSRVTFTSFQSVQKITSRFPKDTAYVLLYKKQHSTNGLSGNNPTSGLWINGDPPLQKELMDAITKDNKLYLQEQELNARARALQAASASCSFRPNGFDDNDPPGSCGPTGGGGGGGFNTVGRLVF
In short: as §1

USP39 = target: T3, USP39 (UniProt Q53GS9)
T3 sequence (whole entry): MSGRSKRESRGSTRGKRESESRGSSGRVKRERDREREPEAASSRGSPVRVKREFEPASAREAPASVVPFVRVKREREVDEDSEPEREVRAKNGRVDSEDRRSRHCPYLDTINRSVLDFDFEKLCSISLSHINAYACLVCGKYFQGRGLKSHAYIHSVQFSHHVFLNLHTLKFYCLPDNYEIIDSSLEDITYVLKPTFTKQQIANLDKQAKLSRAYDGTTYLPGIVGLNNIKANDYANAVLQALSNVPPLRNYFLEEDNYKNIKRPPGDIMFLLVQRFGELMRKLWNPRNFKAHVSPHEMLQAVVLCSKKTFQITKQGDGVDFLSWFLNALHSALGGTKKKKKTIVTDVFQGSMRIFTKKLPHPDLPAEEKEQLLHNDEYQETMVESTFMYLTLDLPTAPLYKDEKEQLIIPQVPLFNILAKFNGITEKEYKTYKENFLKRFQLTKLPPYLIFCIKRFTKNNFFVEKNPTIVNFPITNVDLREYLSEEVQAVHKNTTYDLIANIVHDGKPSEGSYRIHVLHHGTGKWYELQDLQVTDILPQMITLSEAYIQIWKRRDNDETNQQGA
In short: as §1

USP4 = target: T4, USP4 (UniProt Q13107)
T4 sequence (whole entry): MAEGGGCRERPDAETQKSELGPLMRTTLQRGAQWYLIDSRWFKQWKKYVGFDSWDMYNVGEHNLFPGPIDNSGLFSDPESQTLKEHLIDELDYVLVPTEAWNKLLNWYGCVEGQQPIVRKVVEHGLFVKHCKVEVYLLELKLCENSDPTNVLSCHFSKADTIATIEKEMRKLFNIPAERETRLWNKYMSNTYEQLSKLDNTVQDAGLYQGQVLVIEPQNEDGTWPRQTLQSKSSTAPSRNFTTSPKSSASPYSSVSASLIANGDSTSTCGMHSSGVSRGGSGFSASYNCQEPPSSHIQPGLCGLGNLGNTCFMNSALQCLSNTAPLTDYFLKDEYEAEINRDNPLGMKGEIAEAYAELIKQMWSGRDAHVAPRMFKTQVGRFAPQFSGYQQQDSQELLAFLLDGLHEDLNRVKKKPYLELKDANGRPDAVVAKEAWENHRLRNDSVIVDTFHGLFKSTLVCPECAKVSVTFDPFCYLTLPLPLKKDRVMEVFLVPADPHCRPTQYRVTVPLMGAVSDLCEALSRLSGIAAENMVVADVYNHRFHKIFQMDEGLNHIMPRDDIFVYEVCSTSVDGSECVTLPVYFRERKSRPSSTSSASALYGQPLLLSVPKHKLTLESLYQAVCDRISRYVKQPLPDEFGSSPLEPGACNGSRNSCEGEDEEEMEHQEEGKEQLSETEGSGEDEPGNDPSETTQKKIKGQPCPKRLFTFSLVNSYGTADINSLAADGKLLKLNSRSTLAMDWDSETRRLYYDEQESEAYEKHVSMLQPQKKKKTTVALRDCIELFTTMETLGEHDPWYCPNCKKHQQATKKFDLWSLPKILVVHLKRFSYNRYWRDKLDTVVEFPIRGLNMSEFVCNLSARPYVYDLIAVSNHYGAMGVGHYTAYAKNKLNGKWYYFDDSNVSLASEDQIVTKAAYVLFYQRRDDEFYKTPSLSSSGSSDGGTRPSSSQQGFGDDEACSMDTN
In short: as §1

Measured: log2 ratio of Biotin-Ahx-Ub-VS probe labelling

O=C(CCl)NCCc1ccc2c(c1)OCCO2
inactive: USP34 -0.523 | USP36 -0.0707 | USP38 -0.0664 | USP39 -0.16 | USP4 -0.295
